This excerpt belongs to a sample that is enriched for hits.
Methyltransferases: Primary Screen for Target Class Profiling of Small Molecule Inhibitors of Methyltransferases; purified enzyme, MTase-Glo SAH luminescence; active compounds read low; calls only at 40 µM; 3.9% of 25,000 active; AID 1745853, 2022; call rule not given here
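Each enzyme was assayed with SAM and its substrate. SAH formation detected by MTase-Glo luminescence; single-point 40 uM screen[…].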
Starred values were filed as active, the others as inactive; ! = repeats disagree. % is scaled to controls: 0 for no effect and ±100 for the full control effect.

What do the screens show for `CCCN1C(=O)c2c(C(=O)NCc3ccc(CC)cc3)ncn2CC1(C)C(=O)NCc1ccc(C)cc1` (stereo not drawn)?
Methyltransferases: inactive

What do the screens show for `CCCn1c(=O)c2ccc(Cl)cc2n2c(=O)n(CC(=O)Nc3ccc4c(c3)OCCO4)nc12`?
Methyltransferases: inactive

Results for O=c1[nH]c2ccccc2n1CCN1CCN(c2cccc(C(F)(F)F)c2)CC1 ?
Methyltransferases: inactive

Results for CCCCNc1ncc(-c2ccc(CN3CCOCC3)cn2)c(NC2CCC(O)CC2)n1 (stereo not drawn) ?
Methyltransferases: inactive

How did CCOC(=O)c1ccc(Nc2ncnc3ccc(Br)cc23)cc1 do in these assays?
Methyltransferases: inactive

What do the screens show for `CCCCN1C(=O)c2cc(C(=O)Nc3cccc(C(=O)OCC)c3)nn2CC1(C)C(=O)NC1CCCC1` (stereo not drawn)?
Methyltransferases: inactive

How did COc1cc(Nc2ncc3c(n2)-c2ccc(Cl)cc2C(c2c(F)cccc2OC)=NC3)ccc1C(=O)O do in these assays?
Methyltransferases: active!

Results for COCCN(C)C[C@H]1C[C@@H](CO)CN(C(=O)c2ccc(C)c(Cl)c2)C1 ?
Methyltransferases: inactive

What do the screens show for `Cc1ccc(N2C(=O)c3nc4ccccc4n3CC2(C)C(=O)NC2CCC(C)CC2)cc1` (stereo not drawn)?
Methyltransferases: inactive

What do the screens show for `O=c1[nH]c2ccc(S(=O)(=O)N3CCc4ccccc4C3)cc2[nH]1`?
Methyltransferases: inactive

How did COc1cccc(NC(=O)c2cc3n(n2)CC(C)(C(=O)NC2CCCCC2)N(C)C3=O)c1 (stereo not drawn) do in these assays?
Methyltransferases: inactive

Results for CC(C)N(CCCNC(=O)Nc1ccc(C(C)(C)C)cc1)C[C@H]1O[C@@H](n2cc(Br)c3c(N)ncnc32)[C@H](O)[C@@H]1O ?
Methyltransferases: active

What do the screens show for `O=C(NCCc1ccccc1)c1ccc2c(=O)[nH]c3c(C(=O)NCC4CCCO4)sc(=S)n3c2c1` (stereo not drawn)?
Methyltransferases: active

How did CCCc1c(-c2ccc(O)cc2)nn(-c2ccc(O)cc2)c1-c1ccc(O)cc1 do in these assays?
Methyltransferases: active

How did CC(=O)NC(Cc1ccccc1)C(=O)O (stereo not drawn) do in these assays?
Methyltransferases: inactive

How did CC1=CC(=O)CC(C)(C)C1/C=C/C(C)O[C@@H]1O[C@H](CO)[C@@H](O)[C@H](O)[C@H]1O[C@@H]1OC[C@](O)(CO)[C@H]1O (stereo partly drawn) do in these assays?
Methyltransferases: inactive

How did COc1ccc(-c2cc3n(n2)CC(C)(C(=O)NCc2ccccc2)N(Cc2ccc(OC)cc2OC)C3=O)cc1 (stereo not drawn) do in these assays?
Methyltransferases: inactive

What do the screens show for `O=C(C(Cc1cccc(C(F)(F)F)c1)NS(=O)(=O)c1cc(F)c2c(c1)CCNC2)N1CCCC1` (stereo not drawn)?
Methyltransferases: inactive

What do the screens show for `COc1ccccc1Nc1ncc2c(n1)CN(C(=O)c1ccnn1C)CCN2`?
Methyltransferases: inactive

What do the screens show for `O=c1[nH]c(C2CCN(Cc3ccc(-c4cccnc4)cc3)CC2)nc2ccc(F)cc12`?
Methyltransferases: inactive

How did CC/C(=C(\c1ccccc1)c1ccc(OCCN(C)C)cc1)c1ccccc1 do in these assays?
Methyltransferases: inactive

Results for CCOC(=O)c1ccc2c(c1)C1C=CCC1C(c1ccc(Br)cc1)N2 (stereo not drawn) ?
Methyltransferases: inactive

What do the screens show for `Cc1cc(NC(=O)NCCN2CCC(O)(Cc3ccccc3)CC2)c2ccccc2n1`?
Methyltransferases: active

Results for O=C(CCc1nnc2n(CCc3ccccc3)c(=O)c3ccccc3n12)NCCCN1CCCCC1 ?
Methyltransferases: active

What do the screens show for `CN(C)CCCC1(c2ccc(F)cc2)OCc2cc(C#N)ccc21` (stereo not drawn)?
Methyltransferases: active!

Results for Cc1n[nH]c(C)c1CNC(=O)C1CCCCC(=O)N1 (stereo not drawn) ?
Methyltransferases: inactive

How did CCN1CCN(Cc2ccc(C(=O)Nc3ccc(C)c(Oc4ccc5c(c4)CC(=O)N5)c3)cc2C(F)(F)F)CC1 do in these assays?
Methyltransferases: inactive

What do the screens show for `C[C@@H]1O[C@@H](O[C@H]2[C@H](Oc3cc(O)c(C(=O)CCc4ccc(O)cc4)c(O)c3)O[C@H](CO)[C@@H](O)[C@@H]2O)[C@H](O)[C@H](O)[C@H]1O`?
Methyltransferases: inactive

How did Cc1ccc(C)c(N2C(=O)c3cc4occc4n3CC2(C)C(=O)NC2CCCCC2)c1 (stereo not drawn) do in these assays?
Methyltransferases: inactive

What do the screens show for `O=C(CCn1ccc2cc(S(=O)(=O)N3CCCCC3)ccc21)N1CCN(c2ccccc2F)CC1`?
Methyltransferases: inactive

What do the screens show for `CC(C)CCn1c(=O)c2ccc(C(=O)NC3CCCC3)cc2n2c(=O)n(CC(N)=O)nc12`?
Methyltransferases: inactive

How did CC1CC(O)C2(C)C(C(=O)O)=CCCC2C1(C)CCc1ccoc1 (stereo not drawn) do in these assays?
Methyltransferases: active

How did CC1(C(=O)NCc2ccccc2)Cc2ccccc2C(=O)N1Cc1ccc(C(F)(F)F)cc1 (stereo not drawn) do in these assays?
Methyltransferases: inactive

How did CC(=O)OC(C)C(C)(O)C(=O)O[C@@H]1CC[C@]2(C)CC(=O)C(=C(C)C)C[C@H]2[C@]1(C)OC(C)=O (stereo partly drawn) do in these assays?
Methyltransferases: inactive

How did O=C1c2ccccc2C(=O)c2cc(S(=O)(=O)N(CCO)CCO)ccc21 do in these assays?
Methyltransferases: active

What do the screens show for `Cc1ccc(Cn2c(=O)c3ccc(C(=O)NC(C)C)cc3n3c(=O)n(Cc4ccccc4Cl)nc23)cc1`?
Methyltransferases: inactive

How did Cc1cc(C)cc(N2C(=O)c3ccc(-c4ccco4)n3CC2(C)C(=O)NCc2ccc(Cl)cc2)c1 (stereo not drawn) do in these assays?
Methyltransferases: inactive

What do the screens show for `CCc1ccc(NC(=O)c2sc(=S)n3c2[nH]c(=O)c2cc(Cl)ccc23)cc1`?
Methyltransferases: inactive

How did CC12CCC3c4ccc(OC5OC(C(=O)O)C(O)C(O)C5O)cc4CCC3C1CCC2O (stereo not drawn) do in these assays?
Methyltransferases: inactive

What do the screens show for `Oc1cc(CNC(=S)/C=C/c2cc(O)c(O)c(Br)c2)cc(O)c1O`?
Methyltransferases: active

How did O=C(CCc1nnc2n(Cc3ccc(Cl)cc3)c(=O)c3ccccc3n12)NCCc1c[nH]c2ccccc12 do in these assays?
Methyltransferases: inactive

What do the screens show for `Cc1ccccc1-c1nc(Cn2ccnc2C(C)C)c(C)o1`?
Methyltransferases: inactive

Results for CCCn1c(=O)c2cc(F)ccc2n2c(SCC(=O)Nc3ccc(OC)c(OC)c3)nnc12 ?
Methyltransferases: inactive

Results for CC(C)c1ccc(NS(=O)(=O)c2cc3c(cc2Cl)n(C)c(=O)n3C)cc1 ?
Methyltransferases: inactive

Results for CC(Oc1cc(-n2cnc3ccc(CN4CCN(C)CC4)cc32)sc1C(N)=O)c1ccccc1C(F)(F)F (stereo not drawn) ?
Methyltransferases: active

Results for CCn1cnnc1CC1CCN(C(=O)C2CCCN(S(=O)(=O)c3ccc4c(c3)oc(=O)n4C)C2)CC1 (stereo not drawn) ?
Methyltransferases: inactive

Results for CCCn1c(=O)c2ccc(C(=O)NC3CCCC3)cc2n2c(=O)n(CC(=O)NCc3ccccc3)nc12 ?
Methyltransferases: inactive

How did CN1CCc2cccc3c2C1Cc1ccc(O)c(O)c1-3 (stereo not drawn) do in these assays?
Methyltransferases: active

How did CC(C)CN1CC(COc2ccc3ccccc3c2)Oc2ccnc(-c3ccc(OCC(=O)O)cc3)c2C1=O (stereo not drawn) do in these assays?
Methyltransferases: inactive

Screens deposited in PubChem BioAssay by National Center for Advancing Translational Sciences (NCATS).
